An excerpt weighted towards active compounds, which were near 4.2% of everything screened.
tim23-1 inh – tim23-1 yeast growth inhibition; S. cerevisiae tim23-1 growth, BacTiter-Glo luminescence, 24 h; hit rate 1.3% among 330,000; inhibition, % at 20 µM; AID 463212;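 active = growth inhibition of the mutant yeast at or above 50%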;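 also: temperature-sensitive mutant grown at 25 °C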
tim10-1 inh – tim10-1 yeast growth inhibition; S. cerevisiae tim10-1 ts strain growth, BacTiter-Glo, 24 h; inhibition, % at 20 µM; hit rate 2.2% among 330,000; AID 463190;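 active = inhibition of at least 40%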;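 also: mutant grown at 25 °C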
V-ATPase pHluor – regulators of yeast V-ATPase proton transport; hit rate 0.37% among 350,000; S. cerevisiae, pHLuorin cytosolic pH fluorescence; response, % at 10 µM; in the data active = response mostly above about 7.3%, no sharp cut-off; inactive = mostly below about 5.4%; also: actives read high
NALP1 inh – inhibitors of NALP1 inflammasome in yeast. AID 2071. inhibition, % at 10 µM. S. cerevisiae NALP1/ASC/caspase-1 growth, X-gal OD620, 72 h. hit rate 0.61% among 280,000; in the data active = inhibition mostly above about 24%, no sharp cut-off; inactive = mostly below about 32%
TIM10 inh – TIM10 yeast growth inhibition. S. cerevisiae TIM10 strain growth, BacTiter-Glo luminescence, 24 h. inhibition, % at 10 µM. hit rate 1.4% among 330,000;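 active = inhibition of 40% or more at the single tested concentration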;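 also: wild-type TIM10 isogenic control strain grown at permissive 25 °C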
NALP3 yeast inh – NALP3 inhibition in yeast. Yeast reconstituted NLRP3/ASC/caspase-1, beta-gal luminescence, 24 h. hit rate 0.39% among 330,000. inhibition, % at 10 µM;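 active = inhibition of 50% or more; inactive = inhibition below 50%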
tim10-1 conf – tim10-1 yeast growth inhibition, confirmed; shares compounds with tim10-1 inh; S. cerevisiae tim10-1 ts strain growth, BacTiter-Glo, 24 h; inhibition, % at 20 µM; hit rate 56% among 7,400; AID 463213;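 active = inhibition of yeast growth at or above a set limit in either of two repeat tests at 20 µM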;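 also: tim10-1 mutant grown at permissive 25 °C to find synthetic lethal compounds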
A number is an active result.

What do the screens show for `O=C(O)c1ccc(/C=C2\SC(=S)N(NC(=O)c3ccccc3)C2=O)cc1`?
tim23-1 inh: inactive; tim10-1 inh: inactive; V-ATPase pHluor: inactive; NALP1 inh: inactive; TIM10 inh: inactive; NALP3 yeast inh: inactive

How did Cc1cc(Br)c(NC(=O)COC(=O)C2CCCCC2)c(Br)c1 do in these assays?
tim23-1 inh: inactive; tim10-1 inh: inactive; V-ATPase pHluor: inactive; TIM10 inh: inactive; NALP3 yeast inh: inactive

What do the screens show for `CC1CC(C)CN(c2nc(N(C)c3ccccc3)nc(N)c2[N+](=O)[O-])C1` (centres undefined)?
tim23-1 inh: inactive; tim10-1 inh: inactive; V-ATPase pHluor: inactive; NALP1 inh: inactive; TIM10 inh: inactive; NALP3 yeast inh: inactive

How did O=C(CSc1nc2cc(Cl)ccc2s1)c1ccco1 do in these assays?
tim23-1 inh: inactive; tim10-1 inh: 43; V-ATPase pHluor: inactive; NALP1 inh: inactive; TIM10 inh: inactive; NALP3 yeast inh: inactive; tim10-1 conf: 37

How did O=C(Nc1nnc(C2=COCCO2)o1)c1ccc(Br)cc1 do in these assays?
tim23-1 inh: inactive; tim10-1 inh: 42; V-ATPase pHluor: inactive; NALP1 inh: inactive; TIM10 inh: inactive; NALP3 yeast inh: inactive; tim10-1 conf: 39

How did O=C(c1cccc(Cl)c1)N1CCN(Cc2ccc3c(c2)OCO3)CC1 do in these assays?
tim23-1 inh: inactive; tim10-1 inh: inactive; V-ATPase pHluor: inactive; NALP1 inh: inactive; TIM10 inh: inactive; NALP3 yeast inh: inactive

How did CCN(CC)S(=O)(=O)c1ccc(C)c(NC(=O)/C=C/c2cccs2)c1 do in these assays?
tim23-1 inh: inactive; tim10-1 inh: 45; V-ATPase pHluor: inactive; NALP1 inh: inactive; TIM10 inh: inactive; NALP3 yeast inh: inactive; tim10-1 conf: 30

Results for CCN(C[C@H]1N[C@@](CC)(C(=O)OC)[C@H]2C(=O)N(C)C(=O)[C@@H]12)C(=O)Nc1ccc(C)cc1 ?
tim23-1 inh: inactive; tim10-1 inh: inactive; V-ATPase pHluor: inactive; TIM10 inh: inactive; NALP3 yeast inh: inactive

Results for CN(C)CCCNCC(=O)NN(c1ccccc1)c1ccccc1 ?
tim23-1 inh: inactive; tim10-1 inh: inactive; TIM10 inh: inactive; NALP3 yeast inh: inactive

What do the screens show for `CCN(CC)CCNC(=O)c1ccc(NC(=O)c2cccc(-n3cnnn3)c2)cc1`?
tim23-1 inh: inactive; tim10-1 inh: inactive; V-ATPase pHluor: inactive; TIM10 inh: inactive; NALP3 yeast inh: inactive

Results for CCn1c(SCC(=O)OCc2ccccc2)nnc1-c1ccco1 ?
tim23-1 inh: inactive; tim10-1 inh: inactive; V-ATPase pHluor: inactive; NALP1 inh: inactive; TIM10 inh: inactive; NALP3 yeast inh: inactive

Results for Cc1ccc(CSc2nc(N)cc(=O)[nH]2)cc1 ?
tim23-1 inh: inactive; tim10-1 inh: inactive; V-ATPase pHluor: inactive; NALP1 inh: inactive; TIM10 inh: inactive; NALP3 yeast inh: inactive

Results for O=C(c1ccc(Cl)cc1)c1ccc(CN2C(=O)c3ccccc3C2=O)o1 ?
tim23-1 inh: inactive; tim10-1 inh: 41.2; V-ATPase pHluor: inactive; NALP1 inh: inactive; TIM10 inh: inactive; NALP3 yeast inh: inactive; tim10-1 conf: inactive

How did COc1ccc(/C=C/C(=O)c2cc3cccc(OC)c3oc2=O)cc1 do in these assays?
tim23-1 inh: inactive; tim10-1 inh: 43; V-ATPase pHluor: inactive; NALP1 inh: inactive; TIM10 inh: inactive; NALP3 yeast inh: inactive; tim10-1 conf: inactive

What do the screens show for `Cc1cc(C)n(CCc2nc(-c3ccc(F)cc3)cs2)n1`?
tim23-1 inh: inactive; tim10-1 inh: 45.0; V-ATPase pHluor: inactive; NALP1 inh: inactive; TIM10 inh: inactive; NALP3 yeast inh: inactive; tim10-1 conf: 37.9

How did C/C(=N\NC(=O)c1nnn(-c2nonc2N)c1-c1ccccc1)c1cccnc1 do in these assays?
tim23-1 inh: inactive; tim10-1 inh: inactive; V-ATPase pHluor: inactive; NALP1 inh: inactive; TIM10 inh: inactive; NALP3 yeast inh: inactive

What do the screens show for `CS(=O)(=O)N1CCC(C(=O)Nc2cc(Cl)c(Cl)cc2Cl)CC1`?
tim23-1 inh: inactive; tim10-1 inh: inactive; V-ATPase pHluor: inactive; NALP1 inh: inactive; TIM10 inh: inactive; NALP3 yeast inh: inactive

How did CCN(CC)C(=O)N1CCN(c2c([N+](=O)[O-])c(=O)oc3ccccc23)CC1 do in these assays?
tim23-1 inh: inactive; tim10-1 inh: inactive; V-ATPase pHluor: inactive; TIM10 inh: inactive; NALP3 yeast inh: inactive

What do the screens show for `C[C@H](CO)N1C[C@H](C)[C@@H](CN(C)Cc2ccncc2)Oc2c(cccc2N(C)C)C1=O`?
tim23-1 inh: inactive; tim10-1 inh: inactive; V-ATPase pHluor: inactive; TIM10 inh: inactive; NALP3 yeast inh: inactive

How did COc1ccc(C(=O)O/N=C(\N)c2ccccc2Cl)cc1OC do in these assays?
tim23-1 inh: inactive; tim10-1 inh: 63; V-ATPase pHluor: inactive; NALP1 inh: inactive; TIM10 inh: inactive; NALP3 yeast inh: inactive; tim10-1 conf: 52

What do the screens show for `COc1ccc(/C(N)=N/OC(=O)C2CCCCC2)cc1`?
tim23-1 inh: inactive; tim10-1 inh: 50.6; V-ATPase pHluor: inactive; NALP1 inh: inactive; TIM10 inh: inactive; NALP3 yeast inh: inactive; tim10-1 conf: 31.4

How did CC(C)c1cccc(C(C)C)c1NC(=O)CNCc1ccccc1F do in these assays?
tim23-1 inh: inactive; tim10-1 inh: 47; V-ATPase pHluor: inactive; NALP1 inh: inactive; TIM10 inh: inactive; NALP3 yeast inh: inactive; tim10-1 conf: inactive

How did COCCN(Cc1nnc(-c2cccs2)o1)C(=O)CN1C(=O)NC2(CCCCC2)C1=O do in these assays?
tim23-1 inh: inactive; tim10-1 inh: inactive; V-ATPase pHluor: inactive; TIM10 inh: inactive; NALP3 yeast inh: inactive

Results for COc1cc(C)cc(C(=O)C=Cc2ccccc2)c1O ?
V-ATPase pHluor: inactive

What do the screens show for `Cc1cccc(Nc2nc(-c3cccs3)cs2)n1`?
tim23-1 inh: inactive; tim10-1 inh: inactive; V-ATPase pHluor: inactive; NALP1 inh: inactive; TIM10 inh: inactive; NALP3 yeast inh: inactive

Results for CSC1=NC(C)(C)C=C(/C=C/c2c(Cl)cccc2Cl)N1 ?
tim23-1 inh: inactive; tim10-1 inh: 44; V-ATPase pHluor: inactive; NALP1 inh: inactive; TIM10 inh: inactive; NALP3 yeast inh: inactive; tim10-1 conf: inactive

Results for CCCCCCC(=O)c1c(C)[nH]c(C(=O)OCC)c1C ?
tim23-1 inh: inactive; tim10-1 inh: 40; V-ATPase pHluor: inactive; NALP1 inh: inactive; TIM10 inh: inactive; NALP3 yeast inh: inactive; tim10-1 conf: inactive

Results for COc1cc(C(=O)N2CCN(c3cccc(C)c3C)CC2)cc(OC)c1OC ?
tim23-1 inh: inactive; tim10-1 inh: 42; V-ATPase pHluor: inactive; NALP1 inh: inactive; TIM10 inh: inactive; NALP3 yeast inh: inactive; tim10-1 conf: inactive

Results for C=CCN1c2ccccc2C(=O)CS1(=O)=O ?
tim23-1 inh: inactive; tim10-1 inh: inactive; V-ATPase pHluor: inactive; TIM10 inh: inactive; NALP3 yeast inh: inactive
